# Laboratory results published in PubChem BioAssay (NCATS).
# Results filed as inconclusive are left out. Unmarked numbers belong to inactive results. Active and inactive are the calls of the source. Calls follow the shape of the dose curve; as a rule, active = well fitted cell-killing curve with a large enough effect; inconclusive = small, poorly fitted or top-dose-only effect; inactive = flat fitted curve, though single readings scatter.
# Assay: Cellular viability qHTS for adrenocortical cancer (ACC) cell line NCI-H295R (AID 1963990); also: nearly all actives have a fitted effect of over 60% in size;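 as to activity change, negative = viability loss: 0% = DMSO only wells and -100% = full killing with cytotoxic reference compound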
# Conditions: CellTiter-Glo ATP luminescence, 48 h; series mostly up to 46.1 µM; activity change, negative = viability loss: at the top concentration
# In short: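 CellTiter-Glo ATP luminescence, read 48 h after compound addition, measured viability of NCI-H295R adrenocortical cells grown serum-free with ITS. Final concentrations spanned up to 46 uM. Data normalized to DMSO and doxorubicin, fitted for IC50 and maximal response.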
# Potency is read from the fitted curve at half-maximal effect.
SMILES,Potency,"activity change, negative = viability loss"
CC(C)(Cc1ccc2ccccc2c1)NC[C@@H](O)COc1cccc(Cl)c1C#N,6.31 µM (active),–
CCCCNc1ncc2c(-c3ccc(F)cc3)nn(CC3CCC(N)CC3)c2n1 (centres undefined),7.15 µM (active),–
Cc1cccc(C)c1NC(=O)c1ccc(N)cc1,–,-11.8%
CC(C)COCC(CN(Cc1ccccc1)c1ccccc1)N1CCCC1 (centres undefined),15.8 µM (active),–
CN1C(=O)N[C@H](Cc2c[nH]c3c(Cl)cccc23)C1=O,–,-5.47%
CN(C)CCOc1ccc(/C(=C(/CCCl)c2ccccc2)c2ccccc2)cc1,8.91 µM (active),–
CCOC(=O)c1cnc2c(cnn2CC)c1NN=C(C)C,–,-13.7%
C/C=C/C[C@@H](C)C(=O)[C@H]1C(=O)N[C@@H](C(C)C)C(=O)N(C)CC(=O)N(C)[C@@H](CC(C)C)C(=O)N[C@@H](C(C)C)C(=O)N(C)[C@@H](CC(C)C)C(=O)N[C@@H](C)C(=O)N[C@H](C)C(=O)N(C)[C@@H](CC(C)C)C(=O)N(C)[C@@H](CC(C)C)C(=O)N(C)[C@@H](C(C)C)C(=O)N1C,–,-24.2% [at 20 µM]
C#CC[C@H](c1nc2cc(Cl)ccc2c(=O)n1Nc1ccccc1)N(CCCN)C(=O)c1cccc(Cl)c1F,3.55 µM (active),–
c1ccc2sc(SN3CCOCC3)nc2c1,–,-4.56%
C[C@H](N)[C@H](O)c1cccc(O)c1,–,9.26%
CC(C)Oc1ccc(-c2nn([C@@H](C)c3oc4ccc(F)cc4c(=O)c3-c3cccc(F)c3)c3ncnc(N)c23)cc1F,–,-19.4%
O=C(CCCl)NCCc1ccccc1,–,-7.26%
CN(C)C(=O)c1cc2cnc(Nc3ccc(N4CCNCC4)cn3)nc2n1C1CCCC1,–,0.361%
